Assay results taken from PubChem BioAssay AID686970 (National Center for Advancing Translational Sciences (NCATS), 2013).
Among all 360,000 compounds or so, about 6,000 (1.7%) were called active. Inconclusive results (about 8%) are left out. For the sample, actives were picked, then their nearest neighbours and some compounds at random. Unmarked numbers belong to inactive results. Calls come from the whole dose curve; as a rule, active = well fitted cell-killing curve with a large enough effect; inconclusive = small, poorly fitted or top-dose-only effect, or effect the other way; inactive = flat fitted curve, though single readings scatter.

Assay: qHTS for induction of synthetic lethality in tumor cells producing 2HG: qHTS for the HT-1080-NT fibrosarcoma cell line;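 note: NT is the 2HG producing partner of a matched IDH1 knockdown line; nearly all actives have a fitted effect of over 55% in size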;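 for activity, negative = less viability: 0% = DMSO-treated cells and -100% = media-only wells without cells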
Settings: HT-1080-NT fibrosarcoma viability, CellTiter-Glo ATP luminescence, 48 h; series mostly up to 46.1 µM; activity, negative = less viability: at the top concentration
Outline: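 Viability of the 2HG-overproducing fibrosarcoma line after 48 hours of compound exposure at 37 degrees C was determined by luminescence with CellTiter-Glo, and concentration-effect curves were then fitted and categorized.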
Potency is the fitted concentration of half-maximal effect.

Row | Structure (SMILES) | activity, negative = less viability [%] | Potency
1 | CCc1nc2ccc(C(=O)N(C)Cc3ccco3)cn2c1N(C)C(=O)Cc1ccccc1 | 12.2 | 
2 | Cc1ccc(C(=O)Nc2nc3ccc(Cl)cc3s2)o1 | -1.78 | 
3 | OC[C@@H]1CN(Cc2ccc3c(c2)OCO3)C[C@H](n2cnc3c(NCc4ccco4)ncnc32)O1 | 8.23 | 
4 | COc1ccc(NC(=O)COC(=O)C2COc3ccccc3O2)cc1 (centres undefined) | 6.35 | 
5 | C[C@H](CO)N1C[C@H](C)[C@@H](CN(C)C(=O)C2CCCCC2)OCc2cnnn2CCCC1=O | 2.08 | 
6 | C=CCNc1cnn(-c2ccc(C)cc2)c(=O)c1Cl | 14.9 | 
7 | O=S(=O)(NCc1cccnc1)c1ccc(Br)s1 | 1.84 | 
8 | COc1cccc(-c2nc3nc(C)cc(C)n3c2NC2CCCCC2)c1 | 4.57 | 
9 | COc1ccc(CCNC(=O)/C(C#N)=C2\N=C(NC(=O)c3cccs3)c3ccccc32)cc1 | 2.15 | 
10 | CCOC(=O)C1(C)CCCN(C(=O)c2cccc(Cl)c2)C1 (centres undefined) | 8.58 | 
11 | CC1(c2cccc(Br)c2)NC(=O)N(CC(=O)NCCC2=CCCCC2)C1=O (centres undefined) | -1.7 | 
12 | Cc1onc(-c2c(Cl)cccc2Cl)c1C(=O)c1c[nH]c(C(=O)NC2CC2)c1 | -5.57 | 
13 | CCCNC(=O)C1(C)CCCN(Cc2cccc(C(F)(F)F)c2)C1 (centres undefined) | 6.04 | 
14 | CC1=C(C(=O)N(C)C)CC(CC(=O)NCCN2CCOCC2)C(=O)N1Cc1ccccc1 (centres undefined) | 13 | 
15 | COc1cc(C)c(CN2CCN(C(=O)CCC(=O)c3ccc(C)s3)CC2)cc1OC | 0.481 | 
16 | CN(Cc1ccccc1)CC(O)COc1ccc(CNCc2cc3ccccc3s2)cc1 (centres undefined) |  | 20.6 µM (active)
17 | COC(=O)[C@]12CCCCC=C1N(Cc1cccc3ccccc13)C(=O)[C@H](CC(=O)N1CCOCC1)C2 | -14.1 | 
18 | Cc1cccc(-c2ncc(CN3CCC(CO)(CCCc4ccccc4)CC3)cn2)c1 | -3.51 | 
19 | COc1ccc(S(=O)(=O)N(C)C[C@H]2OCc3cnnn3CCCC(=O)N([C@H](C)CO)C[C@H]2C)cc1 | 15.6 | 
20 | Cc1nc(/N=C(\N)NC(=O)NC2CCCCC2)nc2ccccc12 |  | 23.1 µM (active)
21 | O=C(Cn1c(-c2cscn2)nc2ccccc21)Nc1ccc(Cl)cc1 | -23.1 | 
22 | C#CCOCCOCCOCCNc1nc(N2CCN(C(=O)Cn3cc(CCO)nn3)CC2)nc(N2CCN(C(=O)Cn3cc(CCCN=C(N)N)nn3)CC2)n1 | 4.19 | 
23 | COC(=O)c1cc(NC(=O)Cc2ccccc2[N+](=O)[O-])ccc1Cl | 6.16 | 
24 | O=C(Nc1ccc(Cl)cn1)c1ccccc1-c1ccccc1 | 6.68 | 

Row | Structure (SMILES) | activity, negative = less viability [%] | Potency
25 | CCCCNC(=O)C[C@@H]1C[C@@]2(C(=O)OCC)CCC=C2N(Cc2ccco2)C1=O | 2.86 | 
26 | O=C(Nc1nnc(C2CC2)s1)c1ccccn1 |  | 7.08 µM (active)
27 | OCCc1ccc(NCCc2ccco2)cc1 | 18.1 | 
28 | COc1ccc(-c2ccc(C(=O)NCCN3CCOCC3)c3occc23)c(C)c1 |  | 16.4 µM (active)
29 | COCc1cccc(-c2csc(C(O)c3ccc(F)cc3)n2)c1 (centres undefined) | -11.2 | 
30 | CCOC1=C2[C@@H](CN(S(=O)(=O)c3ccc(C)cc3)[C@H]2c2ccccc2F)[C@H]2C(=O)N(Cc3ccccc3)C(=O)[C@H]2C1 | -0.579 | 
31 | Clc1ccc(-c2cc(C3CCNCC3)[nH]n2)c(Cl)c1 |  | 23.1 µM (active)
32 | Cc1ccc(S(=O)(=O)N[C@H](CO)C(C)C)cc1 | 18.5 | 
33 | O=C(NCc1ccc(F)cc1)c1cc(C2CCCCN2C(=O)C2CCCCC2)on1 (centres undefined) | 1.47 | 
34 | Cc1cccc(-n2ncc(Cl)c(Cl)c2=O)c1 |  | 5.8 µM (active)
35 | Cc1ccc(NC(=O)Cn2nnc(C(=O)NCc3ccco3)c2N)c(C)c1 |  | 20.6 µM (active)
36 | N#Cc1ccc(C(=O)Nc2nc(-c3cccs3)c(C(=O)C(F)(F)F)s2)cc1 |  | 2.91 µM (active)
37 | Cc1ccc(F)c(S(=O)(=O)NC(=O)C2(C)CCN2C(=O)CCc2cccs2)c1 (centres undefined) | 18.9 | 
38 | O=C(Nc1cccc(F)c1)NC1CCCCCCC1 | -29.5 | 
39 | COC(=O)CC1=NN(c2ccccc2)C(=O)C1 | 9.15 | 
40 | CC(C)(C)c1ccc(/C=C/C(=O)Nc2ncccn2)cc1 | -10.7 | 
41 | C=CCSC1=C(C#N)C(c2cc(Br)c(O)c(OC)c2)CC(=O)N1 (centres undefined) | -2.43 | 
42 | CCOC(=O)N1CCN(C(=O)c2ccccc2N(Cc2ccccc2)S(=O)(=O)c2ccc(OC)cc2)CC1 |  | 3.26 µM (active)
43 | Oc1ccc(-c2onc3ccc(Cl)cc23)cc1 | -7.15 | 
44 | Cc1onc(-c2c(Cl)cccc2Cl)c1C(=O)NNC(=O)c1c(-c2c(Cl)cccc2Cl)noc1C | -6.56 | 
45 | CC(C)C[C@H]1CNC(=S)N1C[C@H]1CCCN1C[C@H](Cc1ccc(O)cc1)N1C[C@H](Cc2ccc(O)cc2)N(CC2CCCCC2)C1=S |  | 20.6 µM (active)
46 | CC1=CC(C)(C)NC(=S)N1NC(=O)c1ccccc1Cl | 6.28 | 
47 | O=C(c1cccc([N+](=O)[O-])c1)N1CCN(Cc2ccccc2)CC1 | 13.5 | 
48 | COC(=O)CCCCC1=CCC2C(=O)C=C(O)C2C1 (centres undefined) | 6.86 | 

Row | Structure (SMILES) | activity, negative = less viability [%] | Potency
49 | COc1cccc(NC(=O)Nc2ccc(F)cc2)c1 | 9.18 | 
50 | Cc1cc(=O)c2ccc(NC(=O)c3ccccc3)cc2[nH]1 | 27.7 | 
51 | CCOc1ccc(C(CC(=O)O)NC(=O)Cc2ccccc2)cc1OC (centres undefined) | 3.33 | 
52 | O=C(COc1ccc(S(=O)(=O)Nc2cccc(C(F)(F)F)c2)cc1)N1CCOCC1 | -3.05 | 
53 | CCN(CC(=O)Nc1ccc(NC(C)=O)cc1)C(=O)C1CC(=O)N(c2ccc3c(c2)OCCO3)C1 (centres undefined) | 4.08 | 
54 | CN(C)C(=O)c1cccc(-c2cnc3c(NC=O)cc(-c4ccc(C(=O)N5CCOCC5)cc4)cn23)c1 | -6.25 | 
55 | COCCNC(=O)c1cc2c(Br)ccc(Br)c2nc1N | -6.43 | 
56 | C#CCNc1ccc(C(=O)OCC)cc1 | -2.27 | 
57 | CCOc1cc(C=NNC(=O)CCCC(=O)NN=Cc2ccc(O)c(OCC)c2)ccc1O | 13 | 
58 | CCCCn1nnnc1C(c1cc2ccccc2o1)N(C)Cc1ccc(Cl)c(Cl)c1 (centres undefined) | -0.969 | 
59 | Cc1cc([N+](=O)[O-])c(-c2ccc(/C=N/n3cnnc3)o2)cc1Cl |  | 10 µM (active)
60 | O=C1/C(=C\c2cccnc2)CN(Cc2ccccc2)C/C1=C\c1cccnc1 |  | 1.3 µM (active)
61 | Cc1cc(=O)oc2cc(OCC3CC(c4ccccc4Cl)=NO3)ccc12 (centres undefined) |  | 0.708 µM (active)
62 | Cc1ccccc1-c1nc(NC(C)C)nc2cc(-c3ccccc3)sc12 | -0.193 | 
63 | Cc1nc2ccccc2c(=O)n1-c1ccc(NS(=O)(=O)c2ccc(F)cc2F)cc1 | 0.277 | 
64 | COc1ccc(CNC(=O)[C@H](Cc2c[nH]c3ccccc23)NC(C)=O)cc1OC | 12.4 | 
65 | COc1ccc(C)cc1-n1nnnc1SCc1nc2ccccc2c(=O)[nH]1 |  | 14.6 µM (active)
66 | CSc1nnc(NC(=O)c2nc(S(=O)(=O)Cc3ccc(C)cc3)ncc2Cl)s1 |  | 7.31 µM (active)
67 | Cc1ccc2sc(N(CCN(C)C)C(=O)/C=C/c3cccs3)nc2c1C | 2.03 | 
68 | CC1(C(=O)Nc2cccc3cccnc23)CCN1C(=O)CCC1CCCC1 (centres undefined) | -2.99 | 
69 | N#CCSc1nc(-c2ccccc2)nc2ccc(F)cc12 | -0.769 | 
70 | COc1cc2nc(N3CCCN(C)CC3)nc(NC(C)C)c2cc1OC | -15.7 | 
71 | COc1cccc(/C=N/NC(=O)c2[nH]nc3c2CCc2ccccc2-3)c1O |  | 2.59 µM (active)
72 | CCCS(=O)(=O)NC(=O)C1(C)CCCN(C(=O)c2cc(C)on2)C1 (centres undefined) | 23.2 | 

Row | Structure (SMILES) | activity, negative = less viability [%] | Potency
73 | Cc1ccc(NC(=O)N2CCC(C(=O)NCc3ccc(F)cc3)CC2)cc1 | 8.01 | 
74 | Cc1cc(C)nc(SCc2ccccc2C#N)n1 | -13.3 | 
75 | CCOc1ccc(C2C(C(=O)NC)=C(C)Nc3nc4ccccc4n32)cc1OC (centres undefined) | 21.5 | 
76 | O=C(O)CSc1c2c(nc3cc(C(=O)Nc4cccc(C(F)(F)F)c4)ccc13)CCCC2 | 12.9 | 
77 | O=C(NC(=O)c1ccccc1)Nc1ccccc1O | -9.01 | 
78 | CN(Cc1ccc(C(F)(F)F)cc1)C(=O)[C@H]1O[C@@H](n2cnc3c(N)ncnc32)[C@H](O)[C@@H]1O | 1.31 | 
79 | O=S1(=O)C[C@@H](N2CCN(CCO)CC2)[C@H](COCc2ccccc2)N1 | 14.5 | 
80 | CCC(Oc1ccccc1)C(=O)OCC(=O)Nc1c(C)nn(-c2ccccc2)c1C (centres undefined) | 13.5 | 
81 | CN1OC[C@@H]2CN(S(=O)(=O)c3cccc4ccccc34)[C@H](c3ccc(N4CCCCC4)cc3)C[C@@H]21 | -19.7 | 
82 | COc1ccccc1N1CCN(C(=O)c2c(-c3c(Cl)cccc3Cl)noc2C)CC1 | -11.7 | 
83 | COc1ccc(C=C2CCC3C(CCCC34OCCO4)C2=O)cc1 (centres undefined) | -2.47 | 
84 | Cc1ccc(NC(=S)NCCc2ccc(Cl)cc2)c(C)c1 | -19 | 
85 | CC(Sc1ccc(S(=O)(=O)N2CCN(C)CC2)cn1)C(=O)NC1CCCC(C)C1C (centres undefined) | 0.927 | 
86 | Cc1cc2nc(-c3ccco3)c(Cc3cccc(F)c3)n2c(C)c1Br |  | 20.6 µM (active)
87 | Cc1ccc(S(=O)(=O)N2[C@@H](Cc3ccccc3)CO[C@H]2CC(=O)OCc2ccccc2)cc1 | -7.46 | 
88 | COc1cc2ccc(C(C)=O)c(O)c2cc1OC | -1.62 | 
89 | CC1(C(=O)Nc2cccc3c2CCCC3)CCN1C(=O)CCc1ccc(Cl)cc1Cl (centres undefined) | -25.8 | 
90 | CC1CCC2(CC1)NC(=O)N(CC(=O)NCc1ccco1)C2=O (centres undefined) | -3.13 | 
91 | O=C(Cc1ccc([N+](=O)[O-])cc1)NCCS(=O)(=O)N1CCN(c2ccccc2)CC1 | -2.58 | 
92 | Cc1nnnn1/C(=C\c1ccccc1)C(=O)OCC(=O)N1CC2(C)CC1CC(C)(C)C2 (centres undefined) |  | 23.1 µM (active)
93 | CC1(C(=O)NS(=O)(=O)c2ccccc2)CCN1C(=O)C/C=C/c1ccccc1 (centres undefined) | 1.36 | 
94 | O=C(NCc1ccccc1)C1c2ccccc2OCC(=O)N1C1CC1 (centres undefined) | 20.8 | 
